CYP2C19 inhib – human CYP2C19 inhibition | CYP2C19 Supersomes, luciferin-H EGE luminescence, 30 min | inhibition, % at 5 µM | 21% of 96,000 active;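 active = CYP2C19 inhibition above a set limit at 5 µM in the primary screen, cut at about 50% in these data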
Target sequence (P33261 whole entry, looked up): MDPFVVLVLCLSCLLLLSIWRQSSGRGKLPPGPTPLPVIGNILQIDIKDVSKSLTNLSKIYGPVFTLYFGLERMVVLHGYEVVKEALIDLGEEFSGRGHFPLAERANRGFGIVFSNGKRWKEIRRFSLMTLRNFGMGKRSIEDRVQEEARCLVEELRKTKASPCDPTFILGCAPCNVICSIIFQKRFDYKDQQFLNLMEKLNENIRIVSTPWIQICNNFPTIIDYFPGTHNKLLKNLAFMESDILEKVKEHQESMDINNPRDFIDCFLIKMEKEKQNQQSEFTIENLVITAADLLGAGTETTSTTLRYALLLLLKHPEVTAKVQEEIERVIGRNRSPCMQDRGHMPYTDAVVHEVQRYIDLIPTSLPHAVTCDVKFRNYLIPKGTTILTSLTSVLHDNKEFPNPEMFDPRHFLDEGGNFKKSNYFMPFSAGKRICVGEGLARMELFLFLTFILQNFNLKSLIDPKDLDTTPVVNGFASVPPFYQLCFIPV
CYP2C19 act – increases human CYP2C19 enzyme activity. P33261. recombinant CYP2C19, luciferin-H EGE luminescence; active compounds read high; 0 = fully inhibited enzyme, 1 = untreated enzyme. activation factor at 5 µM. 96,000 tested, under 10 active;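 active = activation factor of at least 2 at 5 µM in the primary screen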
CYP2C9 inh – inhibitors of human CYP2C9 | P11712 | CYP2C9 Supersomes, luciferin-H conversion, luminescence | inhibition, % at 5 µM | 20% of 96,000 active;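 active = blocking of liver enzyme CYP2C9 beyond about 50% at 5 µM, limit read from the data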
CYP2C9 activ – increases human cytochrome P450 2C9 activity | recombinant CYP2C9, luciferin-H conversion, luminescence; active compounds read high; factor 1 = untreated enzyme, 0 = blocked | activation factor at 5 µM | 1.4% of 96,000 active;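 active = activation factor of 2 or more for CYP2C9 at a 5 µM dose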
PostGolgi yeast – growth inhibition of a yeast mutant, post-Golgi transport screen. inhibition, % at 10 µM. post-Golgi transport phenotypic cell assay. 0.9% of 98,000 active;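 also: yeast cells grown in 1536-well plates; yeast grown about 18 h at 30C before absorbance read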
PostGolgi ctrl – growth of the yeast control strain, post-Golgi counter-screen; inhibition, % at 10 µM; efflux-deficient yeast background strain, growth absorbance A615, 16 h; 5% of 98,000 active; AID 738
Numbers stand for hits; . = inactive; / = not tested or not shown. Shown are actives, neighbours in structure and some others; about 32% of the full set was active somewhere. Rule as the data show it, unless noted: active = inhibition above about 30%; inactive = the rest.

SMILES	CYP2C19 inhib	CYP2C19 act	CYP2C9 inh	CYP2C9 activ	PostGolgi yeast	PostGolgi ctrl
O=C(CCN1C(=O)c2ccccc2S1(=O)=O)NCc1ccco1	.	.	.	.	.	.
Cc1ccc(-c2nc(CSCC(=O)N3CCN(c4ccccn4)CC3)c(C)o2)cc1	.	.	.	.	.	.
CCCCCOP(=O)(OCCCCC)C1(NS(=O)(=O)c2ccccc2)C=CC(=O)c2ccccc21 (stereo not given)	.	.	56	.	.	.
Nc1nnc(SCc2cccnc2)s1	.	.	.	.	.	.
COc1ccccc1Nc1ncnc2ccccc12	.	.	.	.	.	.
Cc1cc(OCC(=O)Nc2ccncc2)ccc1Br	100.4	.	99.2	.	.	.
O=S(=O)(NCc1ccco1)N1CCCCCC1	63.0	.	.	.	.	.
COc1ccc(S(=O)(=O)Nc2ccc(S(=O)(=O)N3CCCCC3)cc2)cc1	.	.	80.9	.	.	.
Cc1nc(N)sc1Cc1ccc2c(c1)OCO2	.	.	.	.	.	.
N#CCCCSc1nnc(-c2ccccn2)o1	.	.	.	.	.	.
CS(=O)(=O)N(Cc1ccccc1)c1ccc(C(=O)N2CCN(c3cccc(Cl)c3)CC2)cc1	92	.	98	.	.	.
O=C(NC(NC(=O)c1ccccc1)c1ccccc1)c1ccccc1	.	.	.	.	.	.
CSC1=C(C#N)C(CC(C)C)C(C(C)=O)=C(C)N1 (stereo not given)	82	.	.	.	.	.
CCCCN(C(=O)NC(=O)Nc1ccccc1C)S(C)(=O)=O	.	.	53	.	.	.
Cc1ccc(-c2nc(-c3ccccn3)no2)cc1	87	.	58	.	.	.
CCCn1c(=S)[nH]c2cc(C(=O)N3CCCC(C(=O)OCC)C3)ccc2c1=O (stereo not given)	.	.	.	.	.	.
COc1cc(C)c(Cl)cc1S(=O)(=O)n1cnc(C)c1	97	.	.	2	.	.
COC(=O)C1=C(C)OC(N)=C(C#N)C1c1cccnc1 (stereo not given)	.	.	.	.	.	.
COCCNC(=O)CSc1nc2ccccc2c(=O)n1CCCC(=O)NCc1ccccc1	.	.	70	.	.	.
Cc1ccc(Cn2ccc(NC(=O)c3c(-c4ccccc4Cl)noc3C)n2)cc1	.	.	51.5	.	.	.
CCOC(=O)CC(=O)CSc1nc(C)cc(C)c1C#N	70	.	.	.	.	.
COc1cccc(OCCNc2cc(N3CCCCC3)ccc2[N+](=O)[O-])c1	.	.	69.7	.	.	.
Cc1cc(NC(=O)COC(=O)C2CCN(S(=O)(=O)c3ccc(Cl)cc3)CC2)no1	.	.	62.5	.	.	.
CCN(CC)CC(O)COc1ccccc1C(=O)CCc1ccccc1 (stereo not given)	60	.	.	.	/	/
COCCn1c(Cc2ccccc2)nnc1SCC(=O)N(C)C	.	.	.	.	.	.
SMILES	CYP2C19 inhib	CYP2C19 act	CYP2C9 inh	CYP2C9 activ	PostGolgi yeast	PostGolgi ctrl
CCCN1CCN(C(=O)Cn2c(=O)oc3cc(S(=O)(=O)NCc4ccccc4)ccc32)CC1	.	.	.	.	.	.
O=C(CC1C(=O)OCN1C(=O)OCc1ccccc1)OCC(=O)c1ccccc1 (stereo not given)	.	.	.	.	.	.
Cc1cc(=O)oc2cc(OCC(=O)N3CC(C)OC(C)C3)ccc12 (stereo not given)	73	.	.	.	.	.
CCCCCCN1CC(O)=C(c2ccccc2)C1=N	.	.	.	.	.	.
Cc1ccc(-c2nn(-c3ccccc3)cc2CN(Cc2ccccc2)C(=O)c2ccco2)o1	.	.	70	.	.	.
c1ccc2c(c1)oc1c(N3CCN(Cc4ccc5c(c4)OCO5)CC3)ncnc12	82	.	86	.	.	.
N=C1C(c2nc3ccccc3c(=O)[nH]2)=C(O)CN1CCc1ccccc1	63	.	60	.	.	.
O=C(C1CCN(S(=O)(=O)N2CCOCC2)CC1)N1CCN(c2ccccc2)CC1	.	.	.	.	.	.
c1cc2c(cc1Cn1cnnn1)OCO2	.	.	56.0	.	.	.
O=C(c1ccc(CS(=O)(=O)c2ccc(Br)cc2)o1)N1CCOCC1	.	.	.	.	.	.
CC(C)Cn1c(SCC(=O)c2c(N)n(C)c(=O)n(C)c2=O)nc2ccccc21	.	.	.	.	.	.

Source: PubChem (several laboratories)
